Experimental data from the supplement of paper PMC6897291.
Where a name gives a salt, the structure may show the parent alone.

Tested on: U-2932
Experiment: growth inhibition by drug alone (1 - RLU/untreated control) (fraction); higher = stronger inhibition
Settings: 177Lu-lilotomab satetraxetan 0 ug/ml
Method: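 U-2932 ABC-DLBCL cells were pretreated or not for 18 h with 1 ug/ml 177Lu-lilotomab satetraxetan (600 MBq/mg), washed and seeded (3000 cells/well) on 384-well plates pre-printed with the Selleck Cambridge Cancer Compound library. Viability was read by RealTime-Glo luminescence on days 3-6 after seeding. Effect = 1 - RLU/mean RLU of the 48 untreated no-drug control wells per plate; Bliss score = (M-E)/(1-Fa), with E the expected Bliss-additive effect.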

| SMILES | growth inhibition by drug alone (10 nM, time (day): 3) | growth inhibition by drug alone (10 nM, time (day): 4) | growth inhibition by drug alone (10 nM, time (day): 5) | growth inhibition by drug alone (10 nM, time (day): 6) | growth inhibition by drug alone (1000 nM, time (day): 3) | growth inhibition by drug alone (1000 nM, time (day): 4) | growth inhibition by drug alone (1000 nM, time (day): 5) | growth inhibition by drug alone (1000 nM, time (day): 6) |
| --- | --- | --- | --- | --- | --- | --- | --- | --- |
| Cc1cccc(-c2[nH]c(C(C)(C)C)nc2-c2ccc3nccnc3c2)n1 | 0.121 | 0.0591 | -0.0391 | -0.0718 | 0.0282 | 0.0616 | 0.0184 | -0.0529 |
| CO[C@H]1C[C@@H]2CC[C@@H](C)[C@@](O)(O2)C(=O)C(=O)N2CCCC[C@H]2C(=O)O[C@H]([C@H](C)C[C@@H]2CC[C@@H](OCCO)[C@H](OC)C2)CC(=O)[C@H](C)/C=C(\C)[C@@H](O)[C@@H](OC)C(=O)[C@H](C)C[C@H](C)/C=C/C=C/C=C/1C [Everolimus (RAD001)] | 0.744 | 0.686 | 0.591 | 0.52 | 0.743 | 0.728 | 0.667 | 0.605 |
| COc1cc2ncnc(-n3nc(-c4ccccn4)nc3N)c2cc1OC | 0.133 | 0.114 | 0.0839 | 0.0512 | 0.057 | 0.0631 | 0.00213 | -0.164 |
| COc1ccc(-c2ccc3c(N4CCOC[C@@H]4C)nc(N4CCOC[C@@H]4C)nc3n2)cc1CO | 0.165 | 0.142 | 0.0822 | 0.157 | 0.896 | 0.892 | 0.897 | 0.909 |
| CCCC(CCC)C(=O)O [Valproic acid sodium salt (Sodium valproate)] | 0.135 | 0.0829 | -0.0268 | -0.0189 | -0.0134 | 0.0276 | -0.0122 | -0.131 |
